Several values for one entry are separate records, joined by “and”; a condition that tells them apart may be missing. Equal entries are not always repeated. About 11,000 (3.5%) of roughly 310,000 compounds were called active. Inconclusive results (about 4%) are left out. The full list was thinned out, with actives kept by preference. Values without a mark were called inactive. Calls come from the whole dose curve; as a rule, active = well fitted inhibition curve with a large enough effect; inconclusive = small, poorly fitted or top-dose-only effect, or another doubt; inactive = no such curve, though single readings can be large or run the other way.
The compounds below were run against 4'-phosphopantetheinyl transferase ffp (Bacillus subtilis) (UniProt Q9F4F7) (assay: qHTS Assay for Inhibitors of Bacillus subtilis Sfp phosphopantetheinyl transferase (PPTase)). Details: Biochemical Sfp PPTase activity.
Outline: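 Step 1, compound plus 15 nM Sfp-PPTase, 15 min, room temperature. Step 2, add rhodamine-CoA (5 uM) and BHQ-2-YbbR (12.5 uM). Step 3, read 525/598 nm fluorescence at 0 and 30 min.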
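Note: the enzyme is Sfp with the accession as filed and its product quenches rhodamine fluorescence.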
Potency is the fitted concentration of half-maximal effect.
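Throughout, for largest response in the series, negative = inhibition: 0% = enzyme reaction without inhibitor and -100% = no enzyme wells.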

| SMILES | largest response in the series, negative = inhibition | Potency |
| --- | --- | --- |
| COC(=O)C(C(=O)OC)C1c2ccccc2C=C(C2CC2)N1C(=O)OC (stereo unspecified) | 22.5% and 27.4% |  |
| O=C(CSc1ncn[nH]1)Nc1ccnc2ccccc12 | 12.4% |  |
| COc1ccccc1NC(=O)CSc1nc2sc3c(c2c(=O)n1-c1ccccc1)CCN(C)C3 | -13.2% |  |
| CCOC(=O)c1c(NC(=S)Nc2ccccc2C)sc2c1CCC2 | -14.6% |  |
| O=S(=O)(Nc1ccc2cn[nH]c2c1)c1ccccc1 | 14.6% |  |
| CCOC(=O)c1ccc(N2C(=O)CC(N(C)Cc3ccccc3)C2=O)cc1 (stereo unspecified) | 16.2% |  |
| S=C(NCc1ccc2c(c1)OCO2)NCc1ccco1 |  | 39.8 µM (active) |
| CC(=O)Oc1c2c(c3c(c1CC=C(C)C)O[C@@]14C(=CC5CC1C(C)(C)OC4(C/C=C(\C)C(=O)O)C5=O)C3=O)OC(C)(CCC=C(C)C)C=C2 (stereo partly specified) | -62.7% |  |
| COc1ccc(/C=C(/NC(=O)c2ccccc2)C(=O)Nc2cccc(C(=O)O)c2)cc1 | 2.19% |  |
| COc1ccc(C(C(=O)NC2CCCC2)N(CCCO)C(=O)Cn2nnc(-c3ccc(C)o3)n2)cc1 (stereo unspecified) | 1.56% |  |
| O=C(Nc1ccccc1)c1ccco1 | 19.8% |  |
| O=C(O)c1ccc(/C=C2\SC(=S)N(NC(=O)c3ccc(Br)cc3)C2=O)cc1 | -5.87% |  |
| COc1ccc(C2/C(=C(/O)c3ccccc3)C(=O)C(=O)N2c2ncccn2)cc1OC (stereo unspecified) | -2.32% |  |
| CC(OC(=O)c1ccccc1N1C(=O)C2C3CCC(C3)C2C1=O)C(=O)c1ccccc1 (stereo unspecified) | 11.3% |  |
| CC(C)C(=O)NCC(c1cccs1)S(=O)(=O)c1ccc(F)cc1 (stereo unspecified) | 0.881% |  |
| O=S(=O)(NC1CCCCC1N1CCC(O)CC1)c1ccc(Cl)cc1 (stereo unspecified) | 10.1% |  |
| O=C(NC1CCCC1)C(c1ccco1)N(C(=O)c1csnn1)c1ccccc1 (stereo unspecified) | 19.9% |  |
| NC(=O)CSc1nnc(NC(=O)c2ccc(Br)o2)s1 | 4.59% |  |
| COc1ccc(N2CCN(c3ccc([N+](=O)[O-])cc3Cl)CC2)cc1 | 2.35% |  |
| COc1ccc(C(=O)Nc2c(Cl)cc(Cl)cc2C(=O)N2CCC(C)CC2)cc1 | 11.9% |  |
| CCN(CC(=O)Nc1ccc(C)c(S(=O)(=O)N(C)C)c1)Cc1ccccc1 | -18.4% |  |
| Cc1ccc(S(=O)(=O)N(C)C)cc1NC(=O)c1ccccc1Br | 14% |  |
| COc1cc2c(cc1OC)CN(C(=O)c1cc(S(=O)(=O)N3CCCCC3)ccc1Cl)CC2 | 8.46% |  |

| SMILES | largest response in the series, negative = inhibition | Potency |
| --- | --- | --- |
| COC(=O)c1sc(N2CCN(Cc3ccccc3)CC2)nc1N | -0.821% |  |
| CC(=O)Nc1ccc(NC(=O)CSc2ncnc3c2cnn3Cc2ccccc2)cc1 | 13.9% |  |
| COC(=O)C1=C(C)N(c2ccc(Br)cc2)C(=O)/C1=C\c1ccco1 | -29.4% |  |
| c1ccc(CSc2nnc(-c3ccco3)c(-c3ccco3)n2)cc1 |  | 35.5 µM (active) |
| CCOC(=O)c1c(C)[nH]c(=S)c(C#N)c1-c1ccccc1 |  | 79.4 µM (active) |
| CCCOc1ccc(Cn2c(O)cc(=O)[nH]c2=O)cc1 |  | 44.7 µM (active) |
| CCOC(=O)C(Sc1ncc(C#N)c(N)n1)C(C)C (stereo unspecified) |  | 56.2 µM (active) |
| Cc1cc(C)c(NC(=O)CN2CCCCCC2)c(C)c1 | -2.37% |  |
| O=S(=O)(c1ccc(F)cc1)N1CCN=C1SCc1cccc(F)c1 | 5.65% |  |
| CCOC(=O)Cc1csc(NC(=O)CSc2nnc(-c3cccnc3)n2Cc2ccco2)n1 | -19.3% |  |
| COCCOC(=O)c1sc(=S)n(CCOC)c1N |  | 25.1 µM (active) |
| CCOc1cc2[nH]c(=O)n(Cc3ccc(C(=O)NCCCN4CCCC4=O)cc3)c(=O)c2cc1OCC | 9.7% |  |
| CCn1c(SCC(=O)Nc2ccc3c(c2)OCCO3)nnc1C(C)C | 18.9% |  |
| COc1ccc(C(=O)Nc2ccc(NC(=O)C(C)C)nc2)cc1 | 27.7% |  |
| CN(Cc1ccccc1)S(=O)(=O)c1nnc(NC(=O)c2ccccc2F)s1 | 16.4% |  |
| Cc1ccnc(N2CCCC(C(=O)NC3CC3)C2)n1 (stereo unspecified) | 12.1% |  |
| CC(=O)CCC(=O)c1ccc2ccccc2c1 | 7.52% |  |
| O=S(O)S(=O)(=O)O | 7.74% |  |
| CC(C)(C)c1ccc(NC(=O)NCc2ccco2)cc1 | 8.16% |  |
| S=C(NCc1ccco1)Nc1ccc2c(c1)OCCO2 |  | 28.2 µM (active) |
| O=C(CN1CCN(c2ccccc2)CC1)Nc1ccc(F)cc1 | 7.85% |  |
| O=C(/C=C/c1ccc(Cl)cc1Cl)c1cccnc1 |  | 31.6 µM (active) |
| CCc1nccn1CCC(=O)N1CCCC(N2CCN(c3ccccc3F)CC2)C1 (stereo unspecified) | 1.37% |  |
